High-throughput results from PubChem.
DAT uptake mod = changed hDAT dopamine uptake under cocaine IC80, either direction, primary screen, cocaine antagonist project, cell-based, LLC-PK1 hDAT, [14C]-dopamine uptake, MLSMR. Sodium-dependent dopamine transporter (Homo sapiens), Q01959. actives 1.3% (n = 110,000). B-score at 10 µM. LLC-PK1 hDAT cells, [14C]-dopamine uptake with cocaine IC80; actives deviate in either direction. AID 449768, 2010;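 active = Z score or B-score, a plate-position-corrected score, falls beyond the plate's 99.7% confidence bounds, in either direction; inactive = both scores lie inside the 99.7% bounds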;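 note: scored against the spread of the other compound wells on the same plate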
CYP2C19 inh = blockers of cytochrome P450 2C19 activity – biochemical, luminescence, ADME assay, primary screen | inhibition, % at 5 µM | CYP2C19 Supersomes, luciferin-H EGE luminescence, 30 min | AID 778, 2007 | actives 21% (n = 96,000) | P33261;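 active = CYP2C19 inhibition above a set limit at 5 µM in the primary screen, cut at about 50% in these data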;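 note: plate controls were negative control wells for no effect and 2.5 mM tranylcypromine positive control for full effect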
Target sequence (P33261 whole entry, looked up): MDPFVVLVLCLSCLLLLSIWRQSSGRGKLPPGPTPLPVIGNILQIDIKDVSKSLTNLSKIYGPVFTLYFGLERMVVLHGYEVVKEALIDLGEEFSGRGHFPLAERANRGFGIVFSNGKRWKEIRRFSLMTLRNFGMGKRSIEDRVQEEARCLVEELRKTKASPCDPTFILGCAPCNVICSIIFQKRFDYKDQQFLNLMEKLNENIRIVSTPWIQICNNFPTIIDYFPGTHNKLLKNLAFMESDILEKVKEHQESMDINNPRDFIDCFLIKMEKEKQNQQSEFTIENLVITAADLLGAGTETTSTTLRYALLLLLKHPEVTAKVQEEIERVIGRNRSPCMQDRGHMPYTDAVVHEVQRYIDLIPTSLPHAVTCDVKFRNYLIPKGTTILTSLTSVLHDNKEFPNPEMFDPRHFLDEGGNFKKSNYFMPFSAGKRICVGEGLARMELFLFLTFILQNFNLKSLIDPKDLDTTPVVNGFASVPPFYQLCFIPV
CYP2C19 act = human CYP2C19 activators, primary screen, biochemical, luminescence. Cytochrome P450 2C19 (Homo sapiens), P33261. recombinant CYP2C19, luciferin-H EGE luminescence; active compounds read high; 0 = fully inhibited enzyme, 1 = untreated enzyme. activation factor at 5 µM. 96,000 tested, under 10 active. AID 1025, 2008;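 active = activation factor of at least 2 at 5 µM in the primary screen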;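 note: 0 = wells with 2.5 mM tranylcypromine and 1 = vehicle-only wells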
D1 allo mod = D1 CRE-luciferase signal change, two-sided – cell-based, HEK293 D1, dopamine EC30, D1 allosteric modulator project, primary screen. dopamine EC30 potentiation; actives deviate in either direction. AID 641, 2007. actives 5.9% (n = 58,000). B-score at 10 µM. D(1A) dopamine receptor (Homo sapiens), P21728;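 active = luminescence count or its row- and column-corrected plate score outside the 99.7% band of the plate's sample wells, on either side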
CYP2C9 act = human CYP2C9 activators, primary screen, biochemical, luminescence | Cytochrome P450 2C9 (Homo sapiens), P11712 | recombinant CYP2C9, luciferin-H conversion; active compounds read high; factor 1 = untreated enzyme, 0 = blocked | activation factor at 5 µM | actives 1.4% (n = 96,000) | AID 1024, 2008;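 active = activation factor of 2 or more for CYP2C9 at a 5 µM dose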;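 note: 0 = sulfaphenazole-blocked wells and 1 = vehicle-only wells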
CYP2C9 inh = blockers of cytochrome P450 2C9 activity – biochemical, luminescence, ADME assay, primary screen. CYP2C9 Supersomes, luciferin-H conversion. inhibition, % at 5 µM. actives 20% (n = 96,000). P11712;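 active = blocking of liver enzyme CYP2C9 beyond about 50% at 5 µM, limit read from the data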
An asterisk follows results filed as active. The list is not random: actives were taken first. Their share in the collection is about 28%.

Screening Cc1ccc(Cc2c(C)nc3nc(SCC(=O)NCc4ccco4)nn3c2C)cc1 returned DAT uptake mod -0.0416, CYP2C19 inh 28.2, CYP2C19 act 0.7, D1 allo mod 1.31, CYP2C9 act 0.4 and CYP2C9 inh 55.9*.
`COc1cccc(CNC(=O)c2ccc3nc[nH]c3c2)c1` gave DAT uptake mod -0.479, CYP2C19 inh 38.1, CYP2C19 act 0.6, D1 allo mod -1.17, CYP2C9 act 1.1 and CYP2C9 inh -8.4.
For Cc1ccc2cc(CN(CC3CCCO3)C(=O)C(C)C)c(=O)[nH]c2c1 (stereo not drawn) the results were DAT uptake mod 1.42 and D1 allo mod -0.577.
Oc1c(C(c2ccccc2)N2CCN(Cc3ccccc3)CC2)sc2ncnn12 (stereo not drawn) was read as DAT uptake mod 0.944, CYP2C19 inh 78.0*, CYP2C19 act 0.2, CYP2C9 act 0.3 and CYP2C9 inh 67.0*.
`C=CCN(CC=C)C(=O)Cc1ccc(F)cc1` gave DAT uptake mod 0.266, CYP2C19 inh 25.8, CYP2C19 act 0.7, D1 allo mod -0.0843, CYP2C9 act 1.2 and CYP2C9 inh -18.9.
For CCOC(=O)C1/C(=N\O)CC(C)(O)C(C(=O)OCC)C1c1ccc(N(C)C)cc1 (stereo not drawn) the results were DAT uptake mod -1.47, CYP2C19 inh 83.6*, CYP2C19 act 0.2, D1 allo mod -0.0406, CYP2C9 act 0.8 and CYP2C9 inh 20.8.
`CCC(Oc1ccccc1)C(=O)Nc1ccc(-c2nnc(-c3ccco3)o2)cc1` (stereo not drawn) gave DAT uptake mod 1.22, CYP2C19 inh 90.4*, CYP2C19 act 0.1, D1 allo mod -0.0342, CYP2C9 act 0 and CYP2C9 inh 97.4*.
For Cc1ccc(-c2noc(COc3ccc4c(c3)OCO4)n2)cc1 the results were DAT uptake mod -0.699.
Screening Cc1cc(NC(=O)COC(=O)C(Nc2ccc(C(F)(F)F)cc2Cl)C(C)C)no1 (stereo not drawn) returned DAT uptake mod 0.2, CYP2C19 inh 56.9*, CYP2C19 act 0.4, D1 allo mod 0.0408, CYP2C9 act 0.5 and CYP2C9 inh 52.1*.
COc1ccc(OCCCC(=O)Nc2cc([N+](=O)[O-])ccc2C)cc1 was read as DAT uptake mod 0.66, CYP2C19 inh 18.8, CYP2C19 act 0.8, CYP2C9 act 2.6* and CYP2C9 inh -155.2.
For CC(C)c1ccc(N(C(=O)C(F)(F)F)C(C(=O)NC2CCCCC2)c2ccncc2)cc1 (stereo not drawn) the results were DAT uptake mod -0.531, CYP2C19 inh 22.6, CYP2C19 act 0.8, CYP2C9 act 0.8 and CYP2C9 inh 18.2.
For CC(C)C(c1nnnn1Cc1ccco1)N1CCN(c2cccc(Cl)c2)CC1 (stereo not drawn) the results were DAT uptake mod 0.0857, CYP2C19 inh 81.4*, CYP2C19 act 0.2, D1 allo mod -0.436, CYP2C9 act 0.3 and CYP2C9 inh 69.7*.
For CCOc1ccc(-c2nnn(CC(=O)Nc3cccc(OC)c3)n2)cc1OCC the results were DAT uptake mod 1.39, CYP2C19 inh 45.9, CYP2C19 act 0.5, D1 allo mod 13.4*, CYP2C9 act 0.8 and CYP2C9 inh 19.6.
`Cc1ccc(S(=O)(=O)N2CN(Cc3ccco3)c3nc4ccccc4nc32)cc1C` gave DAT uptake mod 0.4, CYP2C19 inh 67.9*, CYP2C19 act 0.3, CYP2C9 act 0.2 and CYP2C9 inh 83.5*.
Screening CCn1c(COc2cccc(C)c2C)nnc1SCC(=O)N1CCN(c2ccc(OC)cc2)CC1 returned DAT uptake mod 0.561, CYP2C19 inh 6.1, CYP2C19 act 0.9, CYP2C9 act 1 and CYP2C9 inh -3.9.
For Cc1ccccc1C(=O)Nc1ccccc1 the results were DAT uptake mod -0.208, CYP2C19 inh -8.4, CYP2C19 act 1.1, CYP2C9 act 1.2 and CYP2C9 inh -15.9.
`C=COCCNC(=O)Nc1ccc(Cl)cc1Cl` gave DAT uptake mod -0.0294, CYP2C19 inh 10.0, CYP2C19 act 0.9, D1 allo mod 0.0117, CYP2C9 act 0.9 and CYP2C9 inh 9.0.
C[C@H](NC(=O)c1nc[nH]c1C(=O)N[C@@H](CCCCNC(=O)OC(C)(C)C)C(=O)OC(C)(C)C)c1ccccc1 was read as DAT uptake mod 0.719.
`Cc1ccc(SCCC(=O)NCC2CCCO2)cc1` (stereo not drawn) gave DAT uptake mod -1.96, CYP2C19 inh 27.3, CYP2C19 act 0.7, D1 allo mod 0.455, CYP2C9 act 0.9 and CYP2C9 inh 7.1.
